One may read the AC50 as the midpoint of the concentration-response curve, whichever way the signal moves.

A short description of assay [1]: ATG_CRE_CIS: Attagene CIS-FACTORIAL HepG2 Assay for human cAMP Responsive Element (CRE) binding protein 3 (AID 2282926). The note with it: HepG2 CRE cis-reporter, Attagene multiplexed mRNA; actives raise or lower the signal. Put shortly: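 Transfected HepG2 were treated for 24 hours, then RNA was extracted and reporter cDNA amplified with sequence-specific primers. Labelled fragments were separated by capillary electrophoresis, and the CRE signal was fitted bidirectionally with DMSO as baseline.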

Assay [2] can be described thus: ATG_CMV_CIS: Attagene CIS-FACTORIAL HepG2 Assay for human CMV (Internal Marker) (AID 2282928).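 Note: endpoint acts as a background internal control marker rather than a target.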 The following applies: HepG2 CMV promoter reporter, transcription factor profiling; actives raise or lower the signal. Put shortly: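 Cell system: HepG2, transiently transfected multiple reporter units under cis promoters. Exposure: 24 h. Detection: RT-PCR, FAM labeling, HpaI digestion, capillary electrophoresis. Analysis: bidirectional, DMSO baseline.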

Assay [3] can be described thus: ATG_DR4_LXR_CIS: Attagene CIS-FACTORIAL HepG2 Assay for human Liver X Receptor (LXR), DR4 submotif (AID 2282929). The note with it: HepG2 Attagene DR4 cis-reporter, mRNA transcription; actives raise or lower the signal. The method in brief: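 HepG2 cells were transiently transfected with multiple cis-regulated reporter units and dosed for 24 hours. The DR4 reporter mRNA was quantified by RT-PCR, 6-FAM labelling and capillary electrophoresis. Bidirectional fits used DMSO as baseline.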

For assay [4], the target named is Aryl hydrocarbon receptor (Homo sapiens) (UniProt P35869). Put plainly: ATG_Ahr_CIS: Attagene CIS-FACTORIAL HepG2 Assay for human Aryl Hydrocarbon Receptor (Ahr) (AID 2282930). The note with it: HepG2 AhR cis-factorial reporter transcription; actives raise or lower the signal. The method in brief: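 Read-out: reporter mRNA quantified by RT-PCR with fluorescent primer extension and capillary electrophoresis. Human HepG2 liver cells carried transfected cis-promoter reporter units and were exposed to chemical for 24 h; gain or loss fitted relative to DMSO.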

The nature of assay [5]: ATG_AP_1_CIS: Attagene CIS-FACTORIAL HepG2 Assay for human Activator Protein 1 (AP-1) (AID 2282931). The note with it: HepG2 Attagene cis-factorial AP-1 reporter mRNA; actives raise or lower the signal. The method in brief:
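HepG2 cells transiently transfected with cis-element-driven reporter transcription units, dosed for 24 hours. Reporter mRNA measured by RT-PCR, 6-FAM labelling, HpaI digestion and capillary electrophoresis. Bidirectional fitting against DMSO baseline.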

Assay [6] in a line: ATG_AP_2_CIS: Attagene CIS-FACTORIAL HepG2 Assay for human Activator Protein 2 (AP-2) (AID 2282932). The note with it: HepG2 AP-2 cis-reporter, Attagene transcription factor profiling; actives raise or lower the signal. The method in brief:
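Multiplexed mRNA reporter assay in HepG2: cis-regulated units report endogenous factor activity after 24 h treatment. Fluorescence from capillary electrophoresis of RT-PCR products gives the signal, with DMSO as baseline.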

Assay [7] is described as follows: ATG_BRE_CIS: Attagene CIS-FACTORIAL HepG2 Assay for human Bone Morphogenetic Protein (BMP) Response Element (BRE) (AID 2282933). The note with it: HepG2 BMP response element reporter, Attagene transcription factor profiling; actives raise or lower the signal. Put shortly:
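Transient MRTU transfection of human HepG2 liver cells; 24 h compound treatment; total RNA isolated, reverse-transcribed, PCR-amplified, 6-FAM labelled, HpaI-cut, capillary electrophoresis. DMSO = negative control/baseline, bidirectional fit.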

For assay [8], the target named is Retinoic acid receptor alpha (Homo sapiens) (UniProt P10276). Put plainly: ATG_DR5_RAR_CIS: Attagene CIS-FACTORIAL HepG2 Assay for human Retinoic Acid Receptor Alpha (RARE), DR5 submotif (AID 2282934).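 For AC50: reporter responds to endogenous RAR alpha beta and gamma in HepG2 not RARA alone.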 The following applies: HepG2 Attagene cis-factorial RARE DR5 reporter, mRNA; actives raise or lower the signal. The method in brief:
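Read-out: DR5-driven reporter transcript measured by RT-PCR, 6-FAM primer extension, HpaI digest and capillary electrophoresis. Human HepG2 liver cells carry transiently transfected cis-element reporter constructs; dosing lasts 24 h. Gain or loss of signal fitted against DMSO baseline.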

Assay [9] addresses Transcription factor E2F1 (Homo sapiens) (UniProt Q01094). As to the kind of experiment: ATG_E2F_CIS: Attagene CIS-FACTORIAL HepG2 Assay for human E2F Transcription Factor 1 (AID 2282935). The note with it: HepG2 Attagene cis-reporter, E2F reporter RNA transcripts; actives raise or lower the signal. Put shortly:
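Measures reporter transcript levels via RT-PCR with capillary electrophoresis detection in HepG2 cells harboring cis-regulated reporter units; 24 h post-dose; bidirectional curve fitting with DMSO as baseline.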

Activity calls are given as the source filed them. Rule for the calls: active = hit-call score of the fitted dose curve at least 0.9, where 1 is the maximum; inactive = score below 0.9.

Chain of Aryl hydrocarbon receptor (Homo sapiens) (P35869 whole entry, looked up): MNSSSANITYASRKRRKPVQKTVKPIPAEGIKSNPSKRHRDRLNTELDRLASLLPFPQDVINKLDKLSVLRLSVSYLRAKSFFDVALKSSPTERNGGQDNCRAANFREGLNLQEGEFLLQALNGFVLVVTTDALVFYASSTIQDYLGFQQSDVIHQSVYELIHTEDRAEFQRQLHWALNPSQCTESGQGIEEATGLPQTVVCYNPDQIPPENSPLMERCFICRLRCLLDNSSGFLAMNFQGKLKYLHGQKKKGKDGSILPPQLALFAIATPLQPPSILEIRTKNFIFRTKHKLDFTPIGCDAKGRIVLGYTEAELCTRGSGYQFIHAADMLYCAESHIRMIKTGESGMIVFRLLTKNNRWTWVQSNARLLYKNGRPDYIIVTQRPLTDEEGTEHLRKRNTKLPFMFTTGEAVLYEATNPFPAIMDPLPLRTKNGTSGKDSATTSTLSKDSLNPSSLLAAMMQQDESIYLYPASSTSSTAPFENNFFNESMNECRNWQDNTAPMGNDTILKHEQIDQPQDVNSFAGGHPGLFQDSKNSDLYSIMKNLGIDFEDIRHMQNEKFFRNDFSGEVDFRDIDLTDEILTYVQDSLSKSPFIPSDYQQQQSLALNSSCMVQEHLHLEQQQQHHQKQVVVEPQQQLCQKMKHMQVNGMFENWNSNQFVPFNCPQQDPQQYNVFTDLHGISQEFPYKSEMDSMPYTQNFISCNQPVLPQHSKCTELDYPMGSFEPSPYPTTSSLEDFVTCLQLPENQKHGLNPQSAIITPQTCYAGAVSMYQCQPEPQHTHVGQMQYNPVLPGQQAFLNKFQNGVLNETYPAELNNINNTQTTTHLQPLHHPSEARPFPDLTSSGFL
Chain of Retinoic acid receptor alpha (Homo sapiens) (P10276 whole entry, looked up): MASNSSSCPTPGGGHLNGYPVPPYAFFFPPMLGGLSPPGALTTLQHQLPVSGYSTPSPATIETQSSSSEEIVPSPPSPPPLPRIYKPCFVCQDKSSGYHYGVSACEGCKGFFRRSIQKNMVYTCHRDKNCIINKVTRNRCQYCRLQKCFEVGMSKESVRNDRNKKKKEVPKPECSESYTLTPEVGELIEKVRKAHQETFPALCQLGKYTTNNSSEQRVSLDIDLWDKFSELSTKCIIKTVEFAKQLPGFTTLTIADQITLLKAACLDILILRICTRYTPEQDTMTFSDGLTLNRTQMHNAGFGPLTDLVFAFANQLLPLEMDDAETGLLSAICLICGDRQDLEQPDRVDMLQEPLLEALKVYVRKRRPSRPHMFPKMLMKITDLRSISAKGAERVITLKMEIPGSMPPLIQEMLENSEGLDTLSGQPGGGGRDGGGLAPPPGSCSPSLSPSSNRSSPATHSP
Chain of Transcription factor E2F1 (Homo sapiens) (Q01094 whole entry, looked up): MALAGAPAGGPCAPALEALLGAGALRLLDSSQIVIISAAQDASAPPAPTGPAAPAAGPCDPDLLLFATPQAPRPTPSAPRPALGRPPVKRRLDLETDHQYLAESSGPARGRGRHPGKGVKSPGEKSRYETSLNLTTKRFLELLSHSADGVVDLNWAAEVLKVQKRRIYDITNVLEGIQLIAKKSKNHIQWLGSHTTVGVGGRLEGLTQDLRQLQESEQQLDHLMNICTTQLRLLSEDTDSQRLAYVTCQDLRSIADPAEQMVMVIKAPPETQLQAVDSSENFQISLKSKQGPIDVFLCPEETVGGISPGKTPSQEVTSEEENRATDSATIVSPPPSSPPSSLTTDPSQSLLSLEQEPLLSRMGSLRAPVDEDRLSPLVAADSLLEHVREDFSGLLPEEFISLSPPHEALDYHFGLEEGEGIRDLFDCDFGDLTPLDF

On to `CCN(C(=O)c1cc(C)cc(OC[C@H](C)Nc2ccncc2)c1)C(C)C`, for which the molecule was called inactive in [1], in assay [2], in [4], in assay [5], in [6] and in assay [7]. The result in [8] and in [9] was inactive. The AC50 in assay [3] was 67.5 µM (active).
As for `CC(C)=CCC/C(C)=C\CO`, the outcome in assay [1], in assay [2], in assay [3], in [4], in [5] and in [6] was inactive. Besides, the outcome in [7] and in [9] was inactive.
Turning to `CCCC(=O)OCC`, the molecule was called inactive in assay [1], in assay [2], in [3], in assay [4], in [5] and in assay [6]. Further, the molecule was called inactive in [7], in assay [8] and in assay [9].
With `Cc1[nH]cnc1C[C@H]1CCc2c(C)c3ccccc3n2C1=O`, the half-maximal activity concentration (AC50) in [1] is 29.7 µM (active); in assay [3] it was 42.1 µM (active); in [7], 29.7 µM (active). For the same molecule, the molecule was classed as inactive in assay [2], in [4], in [5], in assay [6], in assay [8] and in assay [9].
With `COc1cccc(-c2ccc(/C=C\CN3CCCCCC3)cc2Cl)c1`, the result in assay [1], in assay [2], in assay [3], in [4], in assay [6] and in assay [9] was inactive. The half-maximal activity concentration (AC50) in assay [5] was 16.2 µM (active); in assay [7], 17.4 µM (active).
On to `CC(=O)OC[C@H]1O[C@@](COC(C)=O)(O[C@H]2O[C@H](COC(C)=O)[C@@H](OC(C)=O)[C@H](OC(C)=O)[C@H]2OC(C)=O)[C@@H](OC(C)=O)[C@@H]1OC(C)=O`, for which the molecule was called inactive in assay [1], in assay [2], in assay [3], in [5], in assay [6] and in assay [7]. The call in [8] and in [9] was inactive. The AC50 in assay [4] is 53 µM (active).
As to `COCCOc1cc2cc(C(=O)NC3CCN(C(C)C)CC3)n(CC(=O)Nc3ccc(Cl)cn3)c2cn1`, the AC50 was 100 µM (active) in assay [1], 71.6 µM (active) in assay [3], 6.53 µM (active) in assay [4] and 50.4 µM (active) in [8]. Also, the molecule was classed as inactive in assay [2], in assay [5], in assay [6], in assay [7] and in assay [9].
Take `CC(C)=CCCC(C)CCO` (stereo not drawn): the molecule was classed as inactive in assay [1], in assay [2], in assay [3], in assay [4], in [5] and in assay [6]. Besides, the molecule was called inactive in [7], in [8] and in [9].
Regarding `CCn1nc(Cc2ccccc2)cc1C1CCN(C[C@H]2C[C@H](N(C)[C@@H](C(=O)O)C(C)C)C[C@@H]2c2cccc(F)c2)CC1`, the molecule was called inactive in assay [1], in assay [2], in assay [4], in assay [5], in assay [6] and in assay [7]. The molecule was classed as inactive in assay [8] and in assay [9]. The half-maximal activity concentration (AC50) in assay [3] is 100 µM (active).
Take `CC[C@H]1OC(=O)[C@H](C)[C@@H](O[C@H]2C[C@@](C)(OC)[C@@H](O)[C@H](C)O2)[C@H](C)[C@@H](O[C@@H]2O[C@H](C)C[C@H](N(C)C)[C@H]2O)[C@](C)(O)C[C@@H](C)C(=O)[C@H](C)[C@@H](O)[C@]1(C)O`: the molecule was called inactive in assay [1], in assay [2], in assay [3], in assay [4], in assay [5] and in assay [6]. The molecule was classed as inactive in [7], in assay [8] and in assay [9].
As for `CCCCC(CC)COC(=O)c1ccc(C(=O)OCC(CC)CCCC)cc1` (stereo not drawn), the call in assay [1], in [2], in [3], in assay [5], in assay [6] and in [7] was inactive. In addition, the call in assay [8] and in assay [9] was inactive. Also, the AC50 in assay [4] was 66 µM (active).
On to `COc1ccc(/C=C/S(=O)(=O)NC(=O)c2ccc(C)cc2Cl)cc1`, for which the result in [1], in assay [2], in assay [3], in assay [4], in [5] and in assay [6] was inactive. Also, the molecule was classed as inactive in assay [7], in assay [8] and in [9].
As for `O=C(O)CCN(C1(C(=O)NO)CCCC1)S(=O)(=O)c1ccc(Oc2ccc(F)cc2)cc1`, the call in assay [1], in [2], in assay [3], in [4], in assay [5] and in [6] was inactive. Further, the molecule was called inactive in assay [7], in [8] and in assay [9].
`CC(C)(O)c1coc(S(=O)(=O)NC(=O)Nc2c3c(cc4c2CCC4)CCC3)c1`: the molecule was classed as inactive in assay [1], in assay [2], in assay [3], in assay [4], in assay [5] and in assay [6]. For the same molecule, the result in assay [7], in [8] and in assay [9] was inactive.
On to `O=C(O)c1cccc(Oc2ccccc2)c1`, for which the molecule was classed as inactive in [1], in assay [2], in [3], in assay [4], in assay [5] and in assay [6]. The molecule was classed as inactive in [7], in [8] and in assay [9].
As for `C1=CCCC=CCCC=CCC1`, the outcome in [1], in assay [4], in assay [6], in assay [7], in assay [8] and in [9] was inactive. For the same molecule, the figures for the half-maximal activity concentration (AC50) in assay [2], in [3] and in assay [5] were 135 µM (active), 100 µM (active) and 161 µM (active), respectively.
On to `CCCCCCc1ccc(O)cc1O`, for which the outcome in assay [1], in assay [4], in [5], in assay [6], in assay [7] and in assay [8] was inactive. Further, the outcome in [9] was inactive. Besides, the values for the AC50 in [2] and in [3] were 33.4 µM (active) and 44.4 µM (active), respectively.
For `CNS(=O)(=O)c1cc(C(=O)N2CCC(CCN3C4CCC3CC(n3c(C)nc5ccccc53)C4)(c3cccc(F)c3)CC2)c(Cl)cc1F` (stereo not drawn), the result in [1], in assay [2], in [4], in assay [5], in assay [6] and in assay [7] was inactive. In addition, the outcome in assay [8] and in [9] was inactive. In [3], the AC50 was 7.55 µM (active).
Consider `CCC(C)(C)C(=O)O[C@H]1C[C@@H](C)C=C2C=C[C@H](C)[C@H](CC[C@@H]3C[C@@H](O)CC(=O)O3)[C@H]21`, for which the result in assay [1], in [2], in assay [3], in assay [4], in [5] and in assay [6] was inactive. Besides, the molecule was called inactive in assay [7], in assay [8] and in assay [9].
As for `CCOCCOCCOCCO`, the outcome in assay [1], in assay [2], in [3], in assay [4], in assay [5] and in assay [6] was inactive. For the same molecule, the outcome in assay [7], in assay [8] and in assay [9] was inactive.
On to `Cn1c(=O)c2c(ncn2C)n(C)c1=O`, for which the call in assay [1], in [2], in assay [3], in assay [4], in assay [5] and in assay [6] was inactive. The result in [7], in assay [8] and in [9] was inactive.
For the molecule `Cn1cnc([N+](=O)[O-])c1Sc1ncnc2nc[nH]c12`, the outcome in [1], in assay [3], in assay [4], in assay [6], in assay [7] and in assay [8] was inactive. For the same molecule, the molecule was called inactive in assay [9]. The figures for the concentration at half-maximal activity (AC50) in [2] and in [5] were 35.3 µM (active) and 28.1 µM (active), respectively.
For the molecule `CCCN(C1CCN(C(=O)C2CCNCC2)CC1)[C@@H]1CCc2ccc(OC)cc2C1`, the call in [1], in [2], in [5], in assay [8] and in [9] was inactive. In addition, the AC50 in assay [3] is 68.6 µM (active); in assay [4] it was 32.9 µM (active); in assay [6], 82.6 µM (active); in assay [7], 53.3 µM (active).
As to `CC[C@H](C)C(=O)O[C@H]1C[C@@H](C)C=C2C=C[C@H](C)[C@H](CC[C@@H]3C[C@@H](O)CC(=O)O3)[C@H]21`, the outcome in assay [1], in assay [2], in [4], in [5], in assay [6] and in assay [7] was inactive. Moreover, the call in assay [9] was inactive. The AC50 in assay [3] was 52.4 µM (active).

The values are drawn from PubChem BioAssay (EPA / NIEHS).
